Results published in PubChem BioAssay (EPA / NIEHS).
The source made the active and inactive calls. How the source made its calls: active means hit-call score of the fitted dose curve at least 0.9, where 1 is the maximum; inactive means score below 0.9.

What was measured:
Settings in all cases: mRNA level, 48 h; actives raise or lower the signal
[1] = read-out: Tumor necrosis factor receptor superfamily member 6 (Homo sapiens) (UniProt P25445); assay: LTEA_HepaRG_FAS: Life Technologies and Expression Analysis (LTEA) Assay for Fas cell surface death receptor (FAS) using HepaRG (AID 2283447)
Method in brief: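 Differentiated HepaRG cells in serum-free induction medium were exposed 48 h to 8 half-log concentrations up to 100 uM in 0.5% DMSO, in duplicate. FAS mRNA was measured by qRT-PCR normalised to ACTB, GAPDH and POLR2A; bidirectional fit versus DMSO.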

[2] = read-out: Fatty acid synthase (Homo sapiens) (UniProt P49327); assay: LTEA_HepaRG_FASN: Life Technologies and Expression Analysis (LTEA) Assay for Fatty Acid Synthase (FASN) using HepaRG (AID 2283448);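 on AC50: differentiated human HepaRG liver cells in serum-free induction medium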
Method in brief: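 In human HepaRG cultures, 48 h chemical exposure (up to 100 uM, 0.5% DMSO) preceded TaqMan qRT-PCR of FASN.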

[3] = read-out: Cyclin D2 (CCND2), CCND2 (gene 894); assay: LTEA_HepaRG_CCND2: Life Technologies and Expression Analysis (LTEA) Assay for Cyclin D2 (CCND2) using HepaRG (AID 2283449);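 further: CCND2 transcript measured by TaqMan qRT-PCR and normalised to three housekeeping genes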
Method in brief: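 HepaRG, 48 h dosing, 8-pt half-log curve from 100 uM, 0.5% DMSO; duplicate wells. Readout: CCND2 transcript by microfluidic qRT-PCR, housekeeping-normalised; bidirectional fit vs DMSO baseline.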

[4] = read-out: Cyclin Dependent Kinase Inhibitor 1A (CDKN1A), CDKN1A (gene 1026); assay: LTEA_HepaRG_CDKN1A: Life Technologies and Expression Analysis (LTEA) Assay for Cyclin Dependent Kinase Inhibitor 1A (CDKN1A) using HepaRG (AID 2283450)
Method in brief: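 HepaRG, 48 h dosing, 8-pt half-log series from 100 uM top, 0.5% DMSO vehicle, duplicates. Readout: TaqMan qRT-PCR of CDKN1A transcript, housekeeping-normalized (ACTB, GAPDH, POLR2A). Up/down curve fit relative to DMSO.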

[5] = read-out: Cyclin D1 (CCND1), CCND1 (gene 595); assay: LTEA_HepaRG_CCND1: Life Technologies and Expression Analysis (LTEA) Assay for Cyclin D1 (CCND1) using HepaRG (AID 2283451);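 on AC50: differentiated human HepaRG liver cells in serum-free induction medium; TaqMan qRT-PCR transcript level normalised to ACTB GAPDH and POLR2A housekeeping genes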
Method in brief: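 qRT-PCR (Fluidigm 96.96 array) read-out of transcript level, housekeeping-normalized (ACTB/GAPDH/POLR2A). HepaRG cells, 48 h chemical exposure, 8-point half-log series from 100 uM, 0.5% DMSO vehicle; gain or loss relative to DMSO baseline.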

[6] = read-out: flavin-containing dimethylaniline monooxygenases 3 (FMO3), FMO3 (gene 2328); assay: LTEA_HepaRG_FMO3: Life Technologies and Expression Analysis (LTEA) Assay for flavin-containing dimethylaniline monooxygenases 3 (FMO3) using HepaRG (AID 2283453);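 on AC50: differentiated human HepaRG liver cells in serum-free induction medium; FMO3 transcript by TaqMan qRT-PCR normalized to ACTB GAPDH and POLR2A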
Method in brief: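 Eight-point concentration-response in serum-free HepaRG cultures (top 100 uM, 0.5% DMSO, 48 h). Read-out: FMO3 mRNA level normalized to three endogenous control genes, fitted bidirectionally versus vehicle.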

[7] = read-out: Cytochrome P450 (CYP1A1), CYP1A1 (gene 1543); assay: LTEA_HepaRG_CYP1A1: Life Technologies and Expression Analysis (LTEA) Assay for Cytochrome P450 (CYP1A1) using HepaRG (AID 2283454)
Method in brief: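 qRT-PCR read-out: CYP1A1 transcript normalized to three housekeeping genes, fitted bidirectionally against 0.5% DMSO vehicle baseline. Human HepaRG cells, 48 h chemical exposure, 8-point half-log series topping at 100 uM.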

[8] = read-out: Forkhead box O1 (FOXO1), FOXO1 (gene 2308); assay: LTEA_HepaRG_FOXO1: Life Technologies and Expression Analysis (LTEA) Assay for Forkhead box O1 (FOXO1) using HepaRG (AID 2283456)
Method in brief: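 HepaRG, 48 h exposure, 8-pt half-log series from 100 uM in 0.5% DMSO, duplicates; Fluidigm qRT-PCR mRNA, housekeeping-normalised; bidirectional fit vs DMSO baseline.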

[9] = read-out: catalase (CAT), CAT (gene 847); assay: LTEA_HepaRG_CAT: Life Technologies and Expression Analysis (LTEA) Assay for catalase (CAT) using HepaRG (AID 2283452)
Method in brief: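 HepaRG cells in serum-free induction medium, 0.5% DMSO vehicle, exposed 48 h in duplicate over 8 half-log concentrations from 100 uM. CAT mRNA measured by qRT-PCR, normalized to ACTB, GAPDH, POLR2A; bidirectional fit versus DMSO.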

[10] = read-out: CFLAR gene, CFLAR (gene 8837); assay: LTEA_HepaRG_CFLAR: Life Technologies and Expression Analysis (LTEA) Assay for CFLAR gene using HepaRG (AID 2283455)
Method in brief: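 qRT-PCR read-out (Fluidigm/TaqMan) of CFLAR mRNA, normalized to three housekeeping genes, in differentiated human HepaRG cells after 48 h chemical exposure; 8-point half-log series from 100 uM in 0.5% DMSO; bidirectional curve fitting versus DMSO.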

Measured: AC50

Fatty acid synthase (Homo sapiens), sequence (P49327 whole entry, looked up): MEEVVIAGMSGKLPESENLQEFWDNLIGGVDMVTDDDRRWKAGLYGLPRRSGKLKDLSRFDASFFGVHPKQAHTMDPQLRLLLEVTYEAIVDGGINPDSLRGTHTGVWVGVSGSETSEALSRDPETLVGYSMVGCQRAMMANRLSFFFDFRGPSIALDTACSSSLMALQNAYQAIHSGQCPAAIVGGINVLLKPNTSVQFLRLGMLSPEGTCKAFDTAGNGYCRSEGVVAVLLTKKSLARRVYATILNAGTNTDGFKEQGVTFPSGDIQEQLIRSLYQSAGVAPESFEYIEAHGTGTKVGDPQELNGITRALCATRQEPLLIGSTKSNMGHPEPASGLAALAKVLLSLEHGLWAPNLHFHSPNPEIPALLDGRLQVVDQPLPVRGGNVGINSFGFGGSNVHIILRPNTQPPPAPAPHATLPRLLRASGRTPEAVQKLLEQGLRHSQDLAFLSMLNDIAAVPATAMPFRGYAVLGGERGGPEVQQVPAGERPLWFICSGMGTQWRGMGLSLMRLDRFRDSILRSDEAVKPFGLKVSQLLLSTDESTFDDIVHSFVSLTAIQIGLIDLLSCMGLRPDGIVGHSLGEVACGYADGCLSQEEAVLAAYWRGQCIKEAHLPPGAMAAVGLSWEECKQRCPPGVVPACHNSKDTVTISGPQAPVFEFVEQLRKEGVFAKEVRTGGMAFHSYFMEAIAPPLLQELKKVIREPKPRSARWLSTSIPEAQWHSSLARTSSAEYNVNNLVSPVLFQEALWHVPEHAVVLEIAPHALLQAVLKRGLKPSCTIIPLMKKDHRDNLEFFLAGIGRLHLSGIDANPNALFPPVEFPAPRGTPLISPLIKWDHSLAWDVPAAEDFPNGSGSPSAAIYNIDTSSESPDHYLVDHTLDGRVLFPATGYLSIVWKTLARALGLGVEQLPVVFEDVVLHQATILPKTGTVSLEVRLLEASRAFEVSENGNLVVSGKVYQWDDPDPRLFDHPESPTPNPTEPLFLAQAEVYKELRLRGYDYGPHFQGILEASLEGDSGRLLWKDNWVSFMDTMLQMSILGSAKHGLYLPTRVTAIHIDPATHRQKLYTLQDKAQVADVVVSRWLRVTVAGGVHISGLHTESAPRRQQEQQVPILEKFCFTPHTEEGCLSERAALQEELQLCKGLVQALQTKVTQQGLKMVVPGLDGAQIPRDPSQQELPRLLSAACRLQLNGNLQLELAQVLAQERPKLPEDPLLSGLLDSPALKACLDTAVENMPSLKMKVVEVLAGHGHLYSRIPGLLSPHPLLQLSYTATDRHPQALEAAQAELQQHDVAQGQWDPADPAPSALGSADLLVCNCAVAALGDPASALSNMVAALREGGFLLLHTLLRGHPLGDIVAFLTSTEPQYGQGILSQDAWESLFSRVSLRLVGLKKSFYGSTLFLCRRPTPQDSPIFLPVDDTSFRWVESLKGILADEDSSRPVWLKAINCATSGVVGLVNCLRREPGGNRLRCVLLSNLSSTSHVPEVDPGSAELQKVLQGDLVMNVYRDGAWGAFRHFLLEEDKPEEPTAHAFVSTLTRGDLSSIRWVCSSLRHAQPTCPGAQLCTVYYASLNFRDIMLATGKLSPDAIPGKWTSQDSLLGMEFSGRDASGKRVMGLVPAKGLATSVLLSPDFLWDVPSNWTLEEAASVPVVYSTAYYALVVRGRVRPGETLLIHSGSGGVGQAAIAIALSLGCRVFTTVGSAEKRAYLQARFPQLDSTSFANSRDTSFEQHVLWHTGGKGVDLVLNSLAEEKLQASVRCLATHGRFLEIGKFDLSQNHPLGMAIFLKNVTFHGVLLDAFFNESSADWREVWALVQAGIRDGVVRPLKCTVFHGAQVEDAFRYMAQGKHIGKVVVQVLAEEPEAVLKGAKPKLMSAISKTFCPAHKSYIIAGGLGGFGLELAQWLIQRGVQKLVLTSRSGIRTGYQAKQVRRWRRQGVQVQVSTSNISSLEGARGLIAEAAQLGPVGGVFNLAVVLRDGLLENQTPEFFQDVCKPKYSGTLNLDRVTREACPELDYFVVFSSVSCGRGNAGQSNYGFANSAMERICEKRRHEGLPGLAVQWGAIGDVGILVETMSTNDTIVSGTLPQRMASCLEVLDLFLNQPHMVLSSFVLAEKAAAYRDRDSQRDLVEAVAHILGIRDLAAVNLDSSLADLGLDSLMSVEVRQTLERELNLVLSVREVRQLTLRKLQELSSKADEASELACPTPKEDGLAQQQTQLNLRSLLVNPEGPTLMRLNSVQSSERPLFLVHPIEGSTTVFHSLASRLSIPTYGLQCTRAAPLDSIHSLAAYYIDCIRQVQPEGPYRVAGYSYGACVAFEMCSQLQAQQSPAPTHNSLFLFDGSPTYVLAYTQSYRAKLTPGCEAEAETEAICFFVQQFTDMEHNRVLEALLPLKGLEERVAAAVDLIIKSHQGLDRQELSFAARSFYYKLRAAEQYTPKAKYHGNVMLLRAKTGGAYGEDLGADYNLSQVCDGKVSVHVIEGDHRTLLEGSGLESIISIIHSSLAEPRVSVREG

Cn1c(=O)c2c(ncn2C)n(C)c1=O
active: [7] 50 µM
not listed: [9] | [10]
inactive: all other assays above

CCOCCO
not listed: [3]
inactive: all other assays above

Oc1ccc2c(c1)-c1ccccc1C2
active: [7] 10.5 µM
not listed: [3]
inactive: all other assays above

O=C(O)c1cccc(Oc2ccccc2)c1
active: [7] 37.9 µM
not listed: [9] | [10]
inactive: all other assays above

CCCN(C1CCN(C(=O)C2CCNCC2)CC1)[C@@H]1CCc2ccc(OC)cc2C1
active: [2] 80.6 µM | [5] 50 µM | [6] 57.5 µM | [8] 50 µM
inactive: [1] | [3] | [4] | [7]

COCCOCCOCCOC
not listed: [9] | [10]
inactive: all other assays above

O=C(O)CC(O)C(=O)O (stereo not drawn)
active: [7] 77.9 µM
not listed: [3] | [9] | [10]
inactive: all other assays above

CCc1cc(SCc2sc(-c3ccc(C(F)(F)F)cc3)nc2CN2CCN(c3ccc(OC)cc3)CC2)ccc1OCC(=O)O
active: [1] 26.2 µM | [2] 71.3 µM | [4] 85.4 µM | [5] 93.4 µM | [6] 5.55 µM | [7] 7.69 µM | [10] 92.2 µM | [8] 92.4 µM

Cn1cnc([N+](=O)[O-])c1Sc1ncnc2nc[nH]c12
inactive: [1] | [2] | [3] | [5]
active: [4] 4.48 µM | [6] 17.5 µM | [7] 34.8 µM | [8] 5.19 µM

CCN(C(=O)c1cc(C)cc(OC[C@H](C)Nc2ccncc2)c1)C(C)C
inactive: [4] | [5] | [10] | [8]
active: [1] 8.02 µM | [2] 5.84 µM | [6] 50.7 µM | [7] 19.5 µM

COC(=O)c1c(Cl)c(Cl)c(C(=O)OC)c(Cl)c1Cl
active: [7] 50 µM
not listed: [3] | [9]
inactive: all other assays above

COC(=O)c1ccccc1O
not listed: [3] | [9]
inactive: all other assays above

CC(C)=CCCC(C)=CC=O
active: [7] 63.9 µM
not listed: [3] | [9]
inactive: all other assays above

COC(=O)CC(=O)OC
active: [2] 50 µM | [7] 50 µM
not listed: [3] | [10]
inactive: all other assays above

CC/C(=C\C(=N/O)C(N)=O)C(C)[N+](=O)[O-] (stereo not drawn)
active: [7] 31.9 µM
not listed: [9] | [10]
inactive: all other assays above

C1=CCCC=CCCC=CCC1
not listed: [9] | [10]
inactive: all other assays above

CC(C)=CCC/C(C)=C/CO
not listed: [7] | [9] | [10]
inactive: all other assays above

Cc1[nH]cnc1C[C@H]1CCc2c(C)c3ccccc3n2C1=O
active: [1] 69.3 µM | [2] 29.9 µM | [5] 79.7 µM | [9] 24.3 µM | [6] 32 µM | [7] 10.7 µM | [10] 79.9 µM | [8] 75.4 µM
inactive: [4]

O=c1[nH]c2ccc(S(=O)CCN3CCC(Cc4ccc(F)cc4)CC3)cc2o1 (stereo not drawn)
active: [6] 72.9 µM | [7] 59 µM
not listed: [9] | [10]
inactive: all other assays above

CCCCCCCCCCCCc1ccccc1
active: [7] 73.7 µM
not listed: [3] | [10]
inactive: all other assays above

On1ccccc1=S
not listed: [1] | [3] | [9]
inactive: all other assays above

CN(C)c1ccc(N=NS(=O)(=O)O)cc1
active: [7] 17.9 µM
not listed: [3]
inactive: all other assays above

CC(C)CCO
not listed: [1] | [10]
inactive: all other assays above

CC(C)CC(C)(O)C#CC(C)(O)CC(C)C (stereo not drawn)
active: [7] 50 µM
not listed: [1] | [9]
inactive: all other assays above
